According to PubChem BioAssay AID1851 (National Center for Advancing Translational Sciences (NCATS), 2009):
About 4,000 (25%) of roughly 16,000 compounds were called active. Inconclusive results (about 26%) are left out. The list is a sample of the results. Values without a mark were called inactive. The call rests on the fitted dose curve; in most records, active means well fitted curve in the direction sought with a large enough effect; inconclusive means small, poorly fitted or top-dose-only effect, or effect the other way; inactive means no such curve, though single readings can be large or run the other way.
On the % scale 0 is the no-effect control and ±100 the full control effect.

These compounds were tested against Cytochrome P450 2C9 (Homo sapiens) (UniProt P11712) (assay: Cytochrome panel assay with activity outcomes). Conditions: recombinant CYP, pro-luciferin dealkylation, luminescence, p450-cyp2c9; series mostly up to 57.1 µM.
Cytochrome P450 2C9 (Homo sapiens), sequence (P11712 whole entry, looked up): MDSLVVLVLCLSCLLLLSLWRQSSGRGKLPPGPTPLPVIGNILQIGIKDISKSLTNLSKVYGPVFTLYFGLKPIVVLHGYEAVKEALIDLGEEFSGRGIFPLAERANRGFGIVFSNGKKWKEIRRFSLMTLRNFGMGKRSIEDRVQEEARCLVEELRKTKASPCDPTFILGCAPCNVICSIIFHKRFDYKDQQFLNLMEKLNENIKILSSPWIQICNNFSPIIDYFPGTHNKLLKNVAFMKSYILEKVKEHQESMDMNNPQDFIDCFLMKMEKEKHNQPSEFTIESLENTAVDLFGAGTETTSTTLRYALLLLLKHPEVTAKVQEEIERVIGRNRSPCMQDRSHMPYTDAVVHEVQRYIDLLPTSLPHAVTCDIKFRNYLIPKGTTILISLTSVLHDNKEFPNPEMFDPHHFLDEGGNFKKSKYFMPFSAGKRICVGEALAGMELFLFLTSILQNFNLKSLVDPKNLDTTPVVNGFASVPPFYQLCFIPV
COc1nc(Cl)nc(Cl)c1Cl (tested in a mixture with another compound) was tested, and the activity, negative = inhibition was -7.53% [at 11.4 µM].
COc1ccc([C@H]2Sc3ccccc3N(CCN(C)C)C(=O)[C@H]2OC(C)=O)cc1 was tested, and the AC50 was “inactive”.
In the case of COc1ccc(Cc2c(N)nc(N)nc2N)cc1, the AC50 is reported as “inactive”.
For CN[C@]1(C)[C@H]2CC[C@@H](C2)C1(C)C, the AC50 was “inactive”.
With CSc1nc(N)c2ncn([C@@H]3O[C@@H](COP(=O)(O)OP(=O)(O)O)[C@@H](O)[C@H]3O)c2n1 the AC50 was “inactive”.
CC(=O)OC[C@@H]1O[C@@H](O/N=C2/C[C@@H](O)[C@@H](O)[C@@H]3[C@H]4C(=O)N(c5ccc(F)cc5F)C(=O)[C@@H]4CC[C@@H]23)[C@H](OC(C)=O)[C@H](OC(C)=O)[C@@H]1OC(C)=O was tested, and the activity, negative = inhibition was 18.5% [at 11.4 µM].
In the case of CCN(CC)C(=O)Cn1cnc([N+](=O)[O-])n1, the AC50 is reported as “inactive”.
In the case of CC(C)(C)n1nnnc1C(c1cccnc1)N(Cc1ccccc1)Cc1ccco1 (configuration not stated), the AC50 is reported as 3.98 µM (active).
In the case of CS[C@]12C(=O)C[C@]3(C)[C@@H](CC[C@@]3(O)C(=O)CO)[C@@H]1CCC1=CC(=O)CC[C@]12C, the activity, negative = inhibition is reported as 11.9% [at 11.4 µM].
COC(=O)C1(CC(C)C)C=C2C(=C(C(C)C)C(=O)C2C)CN1 (configuration not stated) was tested, and the AC50 was 12.6 µM (active).
In the case of O=S(=O)(c1ccccc1)N1CCC2(CCCN(C(c3ccccc3)c3ccccc3)C2)CC1, the AC50 is reported as “inactive”.
With CC1=C(C(=O)OCc2ccccc2)C(c2ccc(Cl)cc2)NC(=O)N1CCCCCC(=O)O (configuration not stated) the AC50 was 12.6 µM (active).
For O=C(NCc1ccccc1)c1cccc(COc2cccc(Cl)c2)c1, the AC50 was 17.8 µM (active).
In the case of COCC(=O)N1CCC2(CCCN(C(=O)Nc3cccc(C#N)c3)C2)CC1, the AC50 is reported as “inactive”.
In the case of COC(=O)C1=C(NC(=O)c2cccc(OC)c2)CCS1, the AC50 is reported as 11.2 µM (active).
For CCOC(=O)C(C(=O)NCc1ccc(C)cc1)c1ncc(C(F)(F)F)cc1Cl (configuration not stated), the AC50 was “inactive”.
In the case of CC(C)=CCC/C(C)=C/CO/N=C1/[C@H]2O[C@@H]2[C@@H](O)[C@H]2[C@H]1CCn1c(=O)n(Cc3cc4c(cc3Cl)OCO4)c(=O)n12, the activity, negative = inhibition is reported as -2.9% [at 11.4 µM].
For COC(=O)Nc1nc2ccc(Sc3ccccc3)cc2[nH]1, the AC50 was “inactive”.
COc1cc([C@H](O)CO)ccc1O was tested, and the AC50 was “inactive”.
CCCCOc1ccc(C(=O)NCc2ccco2)cc1 was tested, and the AC50 was 10 µM (active).
In the case of Cc1cc(/C=N\NC(=O)c2cccs2)c(C)n1-c1ccc2ncccc2c1, the AC50 is reported as 3.16 µM (active).
Cc1cnnn1-c1ccc(C(=O)CCl)cc1 was tested, and the AC50 was “inactive”.
Cc1noc(C)c1C(=O)N1CCC2(CCN(Cc3ccncc3)CC2)CC1 was tested, and the AC50 was “inactive”.
For O=C(Cn1c(C(F)(F)F)nc2ccccc21)c1ccccc1, the AC50 was 10 µM (active).
Cc1noc(C)c1-c1nccc(N(C)Cc2ccco2)n1 gave an activity, negative = inhibition of 10.6% [at 2.29 µM].
In the case of O=C1c2cccc3c(Nc4ccccc4Cl)c([N+](=O)[O-])cc(c23)C(=O)N1CCO, the AC50 is reported as 2.82 µM (active).
Work on COc1ccccc1-c1nc(N(C)Cc2ccco2)c2ccccc2n1 yielded an activity, negative = inhibition of -7.62% [at 2.29 µM].
COc1ccccc1-c1nccc(NCc2cccc(C)c2)n1 gave an activity, negative = inhibition of -8.67% [at 2.29 µM].
Compound CC(C)=NO[C@@H](C)c1cc(-c2c(C)cc(C)cc2C)no1 has an activity, negative = inhibition of -0.976% [at 11.4 µM].
In the case of CC1CC(=O)c2cnc(N)nc2C1 (configuration not stated), the AC50 is reported as “inactive”.
COc1ccc(F)cc1S(=O)(=O)NC(Cc1ccccc1)C(N)=O (configuration not stated) was tested, and the AC50 was “inactive”.
COCCCNC(=O)C(=O)N/N=C/c1ccc(OCC(=O)Nc2cccc(Cl)c2C)c(OC)c1 was tested, and the AC50 was “inactive”.
CCCC(=O)N1CCN(c2ccc(NC(=O)c3ccc(OCC)c([N+](=O)[O-])c3)cc2)CC1 was tested, and the AC50 was “inactive”.
In the case of N#CCCn1c(=O)cnc2cnc(N3CCOCC3)nc21, the AC50 is reported as “inactive”.
In the case of C=CCn1cc(Cl)c(=O)n(CC=C)c1=O, the AC50 is reported as “inactive”.
In the case of O=C(Cc1ccccc1)NC(NC(=S)Nc1cc(Cl)ccc1Cl)C(Cl)(Cl)Cl (configuration not stated), the AC50 is reported as 0.562 µM (active).
Cc1nc2ccccc2n1CC(=O)N/N=C\c1ccccn1 was tested, and the AC50 was “inactive”.
O=C(Nc1cccc(F)c1)N1CCCC2(CCN(C(=O)c3cnccn3)CC2)C1 was tested, and the AC50 was “inactive”.
In the case of CN(C)CCC=C1c2ccccc2CCc2ccccc21, the AC50 is reported as “inactive”.
With O=C1OC2CC3CC1CC(O)(C3)C2 (configuration not stated) the AC50 was “inactive”.
COc1ccc(N2C(=O)CC(S/C(N)=N/N=C(\C)c3cccs3)C2=O)cc1 (configuration not stated) was tested, and the AC50 was 3.98 µM (active).
In the case of CCNc1ncc2nc(-c3cc(F)cc(F)c3)c(=O)n(CCOC)c2n1, the AC50 is reported as “inactive”.
COc1ccc(N2C(=O)CCC(C(=O)O)C2c2ccc(F)cc2)cc1 (configuration not stated) was tested, and the AC50 was “inactive”.
In the case of CC1CCCN(CCCNC(=O)C2CC(=O)N(c3ccc(F)c(Cl)c3)C2)C1 (configuration not stated), the AC50 is reported as “inactive”.
For CCCCNC(=O)NS(=O)(=O)c1ccc(C(=O)OC(C)C)o1, the AC50 was 2.82 µM (active).
For COc1ccc(-c2nc(C#N)c(N3CCC(C(N)=O)CC3)o2)cc1OC, the AC50 was “inactive”.
With c1ccc(-c2nc(N3CCCCCC3)nc(-n3ccnc3)n2)cc1 the AC50 was 5.01 µM (active).
With CN1CCCCC1=NCCCn1cnc2c1c(=O)n(C)c(=O)n2C the AC50 was “inactive”.
Work on CC(C)(C)c1ccc(OC(=O)Nc2ccc(O)c(C(=O)O)c2)cc1 yielded an activity, negative = inhibition of -20.8% [at 11.4 µM].
With Cc1nc2cnc(Oc3ccccc3)nc2n(CCc2ccccc2)c1=O the AC50 was “inactive”.
Cn1c[n+](C)cc1/C=N/O was tested, and the AC50 was “inactive”.
For O=C(c1cc(C(F)(F)F)cc(C(F)(F)F)c1)N1CCC2(CC1)CN(c1ccccn1)C2, the AC50 was “inactive”.
In the case of N[C@@H](Cc1cnc[nH]1)C(=O)O, the AC50 is reported as “inactive”.
For Nc1ccc(N(S(=O)(=O)c2ccccc2)S(=O)(=O)c2ccccc2)c(Cl)c1, the AC50 was 3.16 µM (active).
CC(=O)N1CCC2(CCCN(c3ccccc3)C2)CC1 was tested, and the AC50 was “inactive”.
With N#Cc1cccc(NC(=O)N2CC[C@@]3(CCCNC3)C2)c1 the AC50 was “inactive”.
CC(C)(C)C(=O)N1CCN(c2ccc([N+](=O)[O-])c(NCC3CCCO3)c2)CC1 (configuration not stated) was tested, and the AC50 was 12.6 µM (active).
With COc1cccc(C(=O)Nc2nc3c(s2)CN(C)CC3)c1 the AC50 was “inactive”.
With O=C(c1ccncc1)N1CCC2(CC1)CN(c1ccccc1)C2 the AC50 was 2.51 µM (active).
For Cc1ccc(/C=C2\Sc3ccccc3C2=O)s1, the AC50 was 3.55 µM (active).
For COc1ccccc1OCc1ccc(C(=O)N(C)C)o1, the AC50 was “inactive”.
In the case of CC(C)(C)C(=O)Nc1nnc(SCC(=O)NCc2cccs2)s1, the AC50 is reported as “inactive”.
In the case of CCCOc1ccc(Cn2c(C)nc([N+](=O)[O-])c2SCC(O)COC)cc1[N+](=O)[O-] (configuration not stated), the AC50 is reported as 11.2 µM (active).
For CCOC(=O)c1c2ccc(OCC(=O)N/N=C/c3ccc(Cl)cc3)cc2n2ccccc12, the AC50 was 6.31 µM (active).
With Cc1cccc(NC(=S)c2nc3ccccc3s2)c1 the AC50 was “inactive”.
COc1ccccc1NC(=O)C1=C(C)Nc2nnnn2C1c1cccc(Br)c1 (configuration not stated) was tested, and the AC50 was 14.1 µM (active).
For C#CCCCO/N=C1/C[C@@H](O)[C@@H](O)[C@@H]2[C@@H]3C(=O)N(Cc4ccccc4)C(=O)[C@H]3CC[C@@H]12, the activity, negative = inhibition was -2.53% [at 11.4 µM].
In the case of CCCCSC(=S)N(C)C1CCS(=O)(=O)C1 (configuration not stated), the AC50 is reported as 17.8 µM (active).
Cc1cccc(-c2n[nH]c([N+](=O)[O-])n2)c1 was tested, and the AC50 was 20 µM (active).
In the case of COc1cccc(Cn2c(=O)c(-c3ccc(Cl)cc3)nc3cnc(N4CCN(C)CC4)nc32)c1, the AC50 is reported as “inactive”.
CO[C@]1(NC(=O)CSCC#N)C(=O)N2C(C(=O)O)=C(CSc3nnnn3C)CS[C@H]21 was tested, and the AC50 was “inactive”.
Compound Cc1ccc(S(=O)(=O)NC(=O)NN2C[C@H]3CCC[C@@H]3C2)cc1 has an activity, negative = inhibition of 16.2% [at 25.6 µM].
With Cn1c([N+](=O)[O-])cnc1COC(N)=O the AC50 was “inactive”.
Clc1ccccc1-c1ccc2ncnc(NC3CCNCC3)c2c1 was tested, and the activity, negative = inhibition was 20.4% [at 2.29 µM].
c1ccc(Nc2nc(-c3ccoc3)nc3ccccc23)cc1 was tested, and the activity, negative = inhibition was -10.3% [at 2.29 µM].
N#Cc1ccccc1NC(=O)Nc1cccs1 was tested, and the AC50 was “inactive”.
For COc1cc(N)c(Cl)cc1C(=O)OCCCN1CCCCC1, the AC50 was “inactive”.
In the case of O=C(O)[C@H]1CN(CCCP(=O)(O)O)CCN1, the AC50 is reported as “inactive”.
In the case of O=c1c(-c2ccccc2)nc2cnc(N3CCOCC3)nc2n1C[C@H]1CCCO1, the AC50 is reported as “inactive”.
Cn1c(=O)c(-c2ccc(F)cc2)nc2cncnc21 was tested, and the AC50 was “inactive”.
For O=C(CSc1n[nH]c(-c2ccccc2O)n1)N1CCCc2ccccc21, the AC50 was 1.12 µM (active).
With CCN1C(=O)[C@H]2[C@@H]3[C@H](O)C=CC(=O)[C@H]3CC[C@H]2C1=O the activity, negative = inhibition was 17.9% [at 11.4 µM].
In the case of COc1ccc(-c2csc(N3C(=N)SCC3=O)n2)cc1, the AC50 is reported as 3.55 µM (active).
In the case of CC1CCN(C(=O)CSc2nc3cccnc3n2C)CC1, the AC50 is reported as “inactive”.
For CN(C)c1ccnc(Oc2ccc(Cl)cc2)c1C#N, the AC50 was 20 µM (active).
In the case of CN=C1S/C(=C\c2ccc(Sc3ccc(Cl)cc3)o2)C(=O)N1C, the AC50 is reported as 1.26 µM (active).
With CN1CCN(CCCNC(=O)C2CCN(c3nnc(-n4cccc4)s3)CC2)CC1 the AC50 was “inactive”.
For O=S(=O)(O)c1ccc(-c2nnc(-c3ccccn3)nc2-c2ccc(S(=O)(=O)O)o2)o1, the activity, negative = inhibition was -9.22% [at 11.4 µM].
Cc1cc(C)c(C#N)c(OCC(=O)c2ccc(Br)cc2)n1 was tested, and the AC50 was 10 µM (active).
With CC(C)NC(=O)N1CCC2(CC1)CCN(C(=O)c1ccncc1)CC2 the AC50 was “inactive”.
For OCCN(Cc1ccccc1)Cc1cccc(Cl)c1Cl, the AC50 was 3.98 µM (active).
COc1ccc(CNc2ncnc3ccc(-c4cccc(NS(C)(=O)=O)c4)cc23)c(OC)c1 was tested, and the AC50 was 0.501 µM (active).
With Cc1noc(C)c1-c1cncnc1NCCN1CCOCC1 the activity, negative = inhibition was -15.1% [at 2.29 µM].
For CN(c1ccccc1)c1nc(-n2ccnc2)nc(-n2ccnc2)n1, the AC50 was 0.282 µM (active).
In the case of CCN(CC)CCNC(=O)c1cc(Br)c(N)cc1OC, the activity, negative = inhibition is reported as 9.64% [at 25.6 µM].
Cc1noc(C)c1C(=O)N1CCC[C@@]2(CCN(Cc3ccccc3)C2)C1 was tested, and the AC50 was “inactive”.
For COc1cccc(Cn2c(=O)c(-c3cc(F)cc(F)c3)nc3cnc(N(C)C)nc32)c1, the AC50 was “inactive”.
With OC[C@H](S)CS the activity, negative = inhibition was -14.4% [at 11.4 µM].
With O=C1CCCCC(=O)c2ccccc2N1 the AC50 was “inactive”.
With O=C(NCc1ccc2c(c1)OCO2)C1CC(=O)N(C2CCCC2)C1 (configuration not stated) the AC50 was “inactive”.
OCCN1CCN(CCC=C2c3ccccc3Sc3ccc(Cl)cc32)CC1 was tested, and the AC50 was “inactive”.
CCn1cc(C(=O)O)c(=O)c2cnc(N3CCNCC3)nc21 showed an activity, negative = inhibition of 12.3% [at 25.6 µM].
N[C@H](C(=O)O)[C@@H]1C[C@@H]1C(=O)O was tested, and the AC50 was “inactive”.
In the case of Cc1ccc(Sc2nc(-c3ccccc3)ccc2C#N)cc1, the AC50 is reported as 7.94 µM (active).
For CCC(NC(=O)c1ccccc1NC(=O)c1ccco1)C(=O)NC1CCCCC1 (configuration not stated), the AC50 was 7.08 µM (active).
In the case of NCCc1ccn[nH]1, the activity, negative = inhibition is reported as 9.32% [at 25.6 µM].
In the case of CC(C)(C)C(=O)NC(=S)NCCc1ccccc1, the AC50 is reported as 11.2 µM (active).
